A short description of test [1]: Stat Signaling Pathway (AID 446; active = well fitted curve in either direction with a large enough effect, not every such curve was filed as active;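 note: ME-180 cervical cancer cells given 40 pM IL-6 alongside compound; SIE-controlled beta-lactamase reporter measured as 460/530 nm FRET emission ratio; % is set by controls: 0 for no effect and ±100 for the full control effect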). An outline of the steps:
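Reporter line: ME-180 cervical carcinoma, SIE-beta-lactamase. Treatment: compound with 40 pM IL-6, 5 hrs, 37 C, in low-serum OPTI-MEM with 10 mM HEPES pH 7.3. Detection: 460/530 nm fluorescence.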

The target of test [2] is Glucocorticoid receptor (Homo sapiens) (UniProt P04150). Briefly: GR-GFP Redistribution (AID 450;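 active = compounds whose dose series gives a full or clear partial fitted curve of increased nuclear translocation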; note: potency is the fitted concentration of half-maximal effect). As to conditions: U2OS GR-GFP nuclear translocation, laser cytometry, 2 h.
For test [3], the target named is 3',5'-cyclic-AMP phosphodiesterase 4B (Homo sapiens) (UniProt Q07343). As to the kind of experiment: qHTS Assay for Inhibitors of PDE-IV (AID 607; active = well fitted activation curve with a large enough effect in the main read-out, with a control signal flat, not every such curve was filed as active; note: % of control where 0% means no effect). An outline of the steps: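 Cell-based read-out of cAMP via a modified cyclic nucleotide-gated channel and membrane potential dye (535/590 nm) in HEK293 cells expressing PDE4 endogenously. Compounds tested up to 22.9 uM final; 100 uM RO 20-1724 reference.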
Chain of 3',5'-cyclic-AMP phosphodiesterase 4B (Homo sapiens) (Q07343 whole entry, looked up): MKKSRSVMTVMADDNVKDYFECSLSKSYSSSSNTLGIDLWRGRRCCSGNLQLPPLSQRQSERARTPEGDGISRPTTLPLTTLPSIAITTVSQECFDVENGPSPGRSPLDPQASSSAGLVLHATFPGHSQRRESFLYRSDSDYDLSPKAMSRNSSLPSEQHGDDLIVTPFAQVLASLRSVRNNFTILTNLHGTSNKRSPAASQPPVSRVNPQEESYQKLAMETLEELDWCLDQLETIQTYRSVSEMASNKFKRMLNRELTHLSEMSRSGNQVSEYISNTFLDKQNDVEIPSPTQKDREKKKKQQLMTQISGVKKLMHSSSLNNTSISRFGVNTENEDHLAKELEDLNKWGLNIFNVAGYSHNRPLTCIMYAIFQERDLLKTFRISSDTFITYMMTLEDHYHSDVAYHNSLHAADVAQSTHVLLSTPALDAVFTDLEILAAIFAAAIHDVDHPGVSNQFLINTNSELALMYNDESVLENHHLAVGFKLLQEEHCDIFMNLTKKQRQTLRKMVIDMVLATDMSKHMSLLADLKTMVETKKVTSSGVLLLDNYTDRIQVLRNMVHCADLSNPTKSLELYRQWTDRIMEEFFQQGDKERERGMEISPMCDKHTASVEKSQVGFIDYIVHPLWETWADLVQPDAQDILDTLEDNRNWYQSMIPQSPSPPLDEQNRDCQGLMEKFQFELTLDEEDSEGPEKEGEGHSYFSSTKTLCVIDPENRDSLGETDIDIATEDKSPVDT
Background: Quantitative high-throughput screening tests each substance at several concentrations.

Test [4] addresses Guanine nucleotide-binding protein G(i) subunit alpha-1 (Homo sapiens) (UniProt P63096). As to the kind of experiment: qHTS Assay for Inhibitors of RGS12 GoLoco Motif Activity (Green Fluorophore) (AID 879).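 Note: 0% = labeled peptide with Gαi1 and full inhibition = labeled peptide alone without protein; negative values mean loss of peptide binding seen as reduced polarization.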 An outline of the steps:
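Fluorescence polarization assay: 50 nM Gαi1 with 10 nM FITC-labeled RGS12 GoLoco peptide in 10 mM Tris pH 7.5, 150 mM NaCl, 0.1 mM GDP, 0.05% NP40, 10 min at room temperature with compound.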

Test [5] in a line: qHTS Assay for Identification of Small Molecule Antagonists for Thrombopoietin (TPO) Signaling Pathway (AID 918). Note: potency is the fitted concentration of half-maximal effect; nearly all actives have a fitted effect of over 60% in size. The following applies: TPO-dependent cell signaling reporter, antagonist mode. An outline of the steps: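 Murine Ba/F3 cells stably expressing human TPO receptor and a Glycoprotein IIb promoter–luciferase reporter were IL-3-starved overnight, treated with compounds plus TPO (26 pM final, its EC50) for 24 hrs at 37 C, then read by luminescence.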

Test [6] has as its target Muscarinic acetylcholine receptor M1 (Rattus norvegicus) (UniProt P08482). Briefly: qHTS Assay for Antagonists of Acetylcholine Muscarinic M1 Receptor: Measurement of IP-One Response (AID 944). Note: nearly all actives have a fitted effect of over 75% in size. An outline of the steps:
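CHO cells expressing rat M1 receptor, recovered overnight, were pre-incubated 10 min with compound, then stimulated 30 min with carbachol at EC80 (200 nM) in LiCl-containing buffer, pH 7.4. IP1 accumulation was read by HTRF (620/665 nm).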

The target of test [7] is Pyruvate kinase (Leishmania mexicana) (UniProt Q27686). Briefly: qHTS Validation Assay for Inhibitors of Leishmania Mexicana Pyruvate Kinase (AID 945).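 Note: 0% = DMSO only neutral control wells.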 An outline of the steps: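 Mutant LmPYK (E451W), 0.2 nM, plus 0.5 mM PEP and 0.1 mM ADP in 50 mM imidazole pH 7.2 containing 0.01% Tween 20 and 0.05% BSA. Incubated 1 h at room temperature; luminescence via PKLight, normalized to DMSO.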

In test [8] the target is Pyruvate kinase PKM (Homo sapiens) (UniProt P14618). As to the kind of experiment: qHTS Assay for Activators of Human Muscle Pyruvate Kinase (AID 954; active = well fitted curve in the direction sought with a large enough effect, not every such curve was filed as active;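 note: 0% = uninhibited enzyme and -100% = no enzyme or full thiadiazolimine inhibition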). An outline of the steps: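 Human PKM2 activity is measured as ATP generation, detected by luciferase-coupled luminescence. The enzyme (0.1 nM) acts on 0.5 mM PEP and 0.1 mM ADP for 1 h at ambient temperature; data are normalized to uninhibited and full-inhibition wells.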
Chain of Pyruvate kinase PKM (Homo sapiens) (P14618 whole entry, looked up): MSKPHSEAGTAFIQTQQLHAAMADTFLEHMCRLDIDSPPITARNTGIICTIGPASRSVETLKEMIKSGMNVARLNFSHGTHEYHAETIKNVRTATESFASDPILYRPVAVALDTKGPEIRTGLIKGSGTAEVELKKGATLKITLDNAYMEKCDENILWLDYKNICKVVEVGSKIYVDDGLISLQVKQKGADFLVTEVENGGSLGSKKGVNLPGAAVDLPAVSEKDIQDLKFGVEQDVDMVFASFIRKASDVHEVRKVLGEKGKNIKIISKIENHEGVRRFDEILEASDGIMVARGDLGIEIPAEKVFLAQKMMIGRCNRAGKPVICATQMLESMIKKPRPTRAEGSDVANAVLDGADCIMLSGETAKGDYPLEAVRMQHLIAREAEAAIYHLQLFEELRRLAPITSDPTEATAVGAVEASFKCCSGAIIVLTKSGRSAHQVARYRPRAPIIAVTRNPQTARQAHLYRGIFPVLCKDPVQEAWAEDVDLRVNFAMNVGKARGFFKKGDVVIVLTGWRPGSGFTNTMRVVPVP

The target in test [9] is Alpha-galactosidase A (Homo sapiens) (UniProt P06280). As to the kind of experiment: Counterscreen for Glucocerebrosidase Inhibitors: qHTS Assay for Human alpha-Galactosidase at pH 4.5 (AID 992). Note: 0% is about no effect. An outline of the steps:
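Quantitative HTS: compounds tested from 0.7 nM up to 77 uM against 2 nM enzyme with 80 uM 4-MU alpha-D-galactopyranoside. The 20 min room-temperature reaction is stopped with 1M NaOH/1M glycine, pH 10.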

The target of test [10] is alpha-glucosidase (Oryza sativa, rice) (UniProt Q653V4). Briefly: Counterscreen for Glucocerebrosidase Inhibitors: qHTS Assay for Rice alpha-Glucosidase at pH 5.0 (AID 997).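 Note: 0% = full activity with enzyme and -100% = basal without enzyme.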 An outline of the steps:
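Rice alpha-glucosidase (4 nM final) with 400 uM 4-methylumbelliferyl-alpha-D-glucopyranoside in citrate buffer pH 5.0, 20 min at room temperature, stopped at pH 10; fluorescence 365/440 nm, compounds 0.7 nM–77 uM, AC50 from Hill fits.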
Background: A counterscreen serves to expose hits that act by an unwanted route or on another target.

Test [11] is described as follows: Counterscreen for APE1 Inhibitors: Fluorescent Dye Displacement Validation Assay (AID 1707).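 Note: plate controls were ThO with dsDNA and no compound for no effect and ThO without dsDNA for full effect.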 An outline of the steps:
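Compounds are scored by their ability to displace Thiazole Orange (250 nM) from a 50 nM TAMRA-tagged duplex bearing a tetrahydrofuran abasic site. Buffer is 50 mM Tris-HCl pH7.5, 50mM NaCl, 2 mM MgCl2, 0.01% Tween-20.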

A short description of test [12]: qHTS for differential inhibitors of proliferation of Plasmodium falciparum line 7G8 (AID 1815).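 Note: potency is the fitted concentration of half-maximal effect; parasite growth measured after three days of incubation.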
Test [13] can be described thus: qHTS for differential inhibitors of proliferation of Plasmodium falciparum line GB4 (AID 1816).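 Note: potency is the fitted concentration of half-maximal effect; parasite growth measured after 72 h incubation.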 The following applies: Potency: Plasmodium falciparum GB4 proliferation inhibition.
The target in test [14] is Ferritin light chain (Equus caballus) (UniProt P02791). Briefly: qHTS Validation Assay for Identification of Novel General Anesthetics (AID 2323). Note: % is set by controls: 0 for no effect and ±100 for the full control effect. An outline of the steps: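 Normalized fluorescence response, scaled between free 1-AMA and 1-AMA/apoferritin complex, fitted to a four-parameter Hill equation for concentration-effect values. Binding mix: 10 uM horse-spleen apoferritin, 50% saturated 1-AMA in PBS; read 380/535 nm after 10 min.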

The target in test [15] is ATP-dependent DNA helicase Q1 (Homo sapiens) (UniProt P46063). Briefly: qHTS Validation Assay for Inhibitors of RecQ-Like Dna Helicase 1 (RECQ1) (AID 2353).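 Note: plate controls were DMSO vehicle for no effect and enzyme-free control for full effect.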 An outline of the steps:
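50 nM RECQ1T1 preincubated 15 min with compound in Tris pH 8.0 buffer with MgCl2, DTT, Tween-20 and 2.5 ug/ml poly(dI-dC); started with 200 nM TAMRA/BHQ-2 forked duplex and 2 mM ATP. Unwinding read as fluorescence (525/598 nm), two reads 2 h apart.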

Test [16] has as its target M-phase phosphoprotein 8 (Homo sapiens) (UniProt Q99549). As to the kind of experiment: qHTS Validation Assay for Inhibitors for MPP8 Chromodomain Interactions with Methylated Histone Tails (AID 488949). Note: nearly all actives have a fitted effect of over 55% in size. Note: potency is the fitted concentration of half-maximal effect. An outline of the steps: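 Chemiluminescent proximity assay: histidine-tag capture via nickel acceptor beads, biotin peptide via streptavidin donor beads. Protein and peptide each at 50 nM, pH 7.4, with 30 min incubations at room temperature for complex formation, compound exposure and bead binding.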

Test [17] addresses Thyrotropin receptor (Homo sapiens) (UniProt P16473). Briefly: qHTS Assay for Antagonists of the Thyroid Stimulating Hormone Receptor (AID 488980). Note: 0% is about no effect. An outline of the steps: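 Inhibition of TSH-stimulated cAMP accumulation was quantified by homogeneous time-resolved FRET in TSHR-transfected HEK293 cells. Agonist: TSH, 4 nM final (EC80).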
The target in test [18] is Thyrotropin-releasing hormone receptor (Homo sapiens) (UniProt P34981). As to the kind of experiment: qHTS for Small Molecule Agonists and Allosteric Enhancers of Human TRH Receptor: Validation Screen for Agonists (AID 493127;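 active = calcium activation more than 3 SD above the typical response in the agonist read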;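 note: intracellular calcium rise by fluo-8 fluorescence before TRH EC20 addition; 0% is about no effect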). The following applies: TRH receptor agonist cell assay; at 2 µM; stronger effect = higher value. An outline of the steps: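 TRHR-expressing cells were plated overnight in serum-containing medium, then loaded with fluo-8 calcium dye at room temperature for 30 min–1.5 h. After a 10 s baseline, compound was pin-transferred and calcium fluorescence (ex 480/em 530) read kinetically for agonist response.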
Chain of Thyrotropin-releasing hormone receptor (Homo sapiens) (P34981 whole entry, looked up): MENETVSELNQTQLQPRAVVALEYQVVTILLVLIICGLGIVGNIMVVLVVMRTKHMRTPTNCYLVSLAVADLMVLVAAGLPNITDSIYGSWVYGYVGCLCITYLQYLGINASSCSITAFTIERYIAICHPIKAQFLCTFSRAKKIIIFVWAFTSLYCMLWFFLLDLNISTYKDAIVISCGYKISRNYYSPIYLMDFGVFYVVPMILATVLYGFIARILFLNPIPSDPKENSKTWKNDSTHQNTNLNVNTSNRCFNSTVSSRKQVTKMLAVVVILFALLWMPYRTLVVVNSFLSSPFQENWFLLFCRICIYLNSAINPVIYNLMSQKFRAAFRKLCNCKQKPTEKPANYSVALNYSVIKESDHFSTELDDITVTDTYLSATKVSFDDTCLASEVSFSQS

The target of test [19] is Galactokinase (Homo sapiens) (UniProt P51570). As to the kind of experiment: qHTS Validation Assay for Inhibitors of Human Galactokinase (GALK) (AID 493189). Note: 0% is about no effect. An outline of the steps:
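Enzyme activity is inferred from ATP consumption: human GALK phosphorylates galactose (100 uM) using 35 uM ATP for 1 h at room temperature, and luciferase-based Kinase-Glo Plus reports unconsumed ATP.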

Test [20] can be described thus: Validation screen for small molecules that induce DNA re-replication in SW480 colon adenocarcinoma cells (AID 504364). Note: 0% is about no effect. An outline of the steps: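 SW480 cells seeded at 250 per well were exposed to compound or DMSO for 48 hr at 37 C, 5% CO2, then stained with Hoechst for 40 min. DNA content per nucleus was imaged (405 nm ex, 500-530 nm em).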
Test [21] has as its target Catechol O-methyltransferase (Homo sapiens) (UniProt P21964). Briefly: Confirmatory Screen for Target Class Profiling of Small Molecule Inhibitors of Methyltransferases (AID 1745852; calls by dose curve; for activity change, negative = inhibition: % is set by controls: 0 for no effect and ±100 for the full control effect). As to conditions: MTase-Glo luminescence, SAH detection, recombinant enzyme; measured here: COMT max response; stronger effect = lower value.
The target in test [22] is Guanidinoacetate N-methyltransferase (Homo sapiens) (UniProt Q14353). Described as above. As to conditions: activity change, negative = inhibition: at 57.3 µM (top of the series) unless noted.
Test [23] deals with Nicotinamide N-methyltransferase (Homo sapiens) (UniProt P40261). The test is described as above. The following applies: MTase-Glo luminescence, SAH detection, recombinant enzyme; measured here: NNMT max response; stronger effect = lower value.
Chain of Nicotinamide N-methyltransferase (Homo sapiens) (P40261 whole entry, looked up): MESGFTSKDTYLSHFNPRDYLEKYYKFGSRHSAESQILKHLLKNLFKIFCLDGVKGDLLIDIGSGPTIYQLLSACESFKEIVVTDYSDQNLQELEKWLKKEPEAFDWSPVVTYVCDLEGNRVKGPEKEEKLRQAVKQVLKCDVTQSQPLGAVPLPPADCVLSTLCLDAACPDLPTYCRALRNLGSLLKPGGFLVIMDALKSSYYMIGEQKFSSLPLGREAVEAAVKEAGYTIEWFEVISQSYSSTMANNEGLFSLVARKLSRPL
The target in test [24] is Phenylethanolamine N-methyltransferase (Homo sapiens) (UniProt P11086). Described as above. The following applies: MTase-Glo luminescence, SAH detection, recombinant enzyme; measured here: PNMT max response; stronger effect = lower value.
Chain of Phenylethanolamine N-methyltransferase (Homo sapiens) (P11086 whole entry, looked up): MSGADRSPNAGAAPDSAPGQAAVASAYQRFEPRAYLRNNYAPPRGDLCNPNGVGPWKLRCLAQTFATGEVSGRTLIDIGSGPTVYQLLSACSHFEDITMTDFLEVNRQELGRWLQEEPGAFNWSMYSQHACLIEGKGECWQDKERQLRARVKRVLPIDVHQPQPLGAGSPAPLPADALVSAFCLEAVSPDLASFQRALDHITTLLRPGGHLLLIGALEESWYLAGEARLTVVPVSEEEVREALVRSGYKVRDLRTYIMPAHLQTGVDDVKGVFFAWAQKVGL
Test [25] has as its target Endonuclease 4 (Escherichia coli (strain K12)) (UniProt P0A6C1). Briefly: Counterscreen for APE1 Inhibitors: qHTS Validation Assay for Inhibitors of Endonuclease IV (AID 1708). Note: % is set by controls: 0 for no effect and ±100 for the full control effect. An outline of the steps: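 Cleavage of a quenched abasic-site DNA duplex (50 nM, 5'-TAMRA, 3'-BHQ-2) by 2 nM enzyme is followed as fluorescence increase. Compounds are preincubated with enzyme 15 min at room temperature before substrate addition.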

Test [26] in a line: qHTS for differential inhibitors of proliferation of Plasmodium falciparum line Dd2 (AID 1882).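 Note: compound exposure of 72 h on infected erythrocytes; plate controls were DMSO vehicle for no effect and 0.29 µM artemisinin for full effect; nearly all actives have a fitted effect of over 65% in size.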 As to conditions: Potency: Plasmodium falciparum Dd2 proliferation inhibition. An outline of the steps: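 SYBR Green I DNA fluorescence read-out, ex 485/em 535 nm. Signals were normalized to 0.29 uM artemisinin and DMSO wells, then corrected using vehicle-only plates flanking each stack. Parasite growth ran 72 h in erythrocytes before lysis.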

Test [27] is described as follows: qHTS for differential inhibitors of proliferation of Plasmodium falciparum line W2 (AID 1883).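 Note: potency is the fitted concentration of half-maximal effect; parasites grown with compound for 72 h before lysis and staining.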 As to conditions: Potency: Plasmodium falciparum W2 proliferation inhibition.
The nature of test [28]: qHTS for differential inhibitors of proliferation of Plasmodium falciparum line HB3 (AID 1886).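 Note: parasites grown with compound for 72 h before SYBR Green readout; plate controls were vehicle for no effect and reference inhibitor for full effect.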 The following applies: Potency: Plasmodium falciparum HB3 proliferation inhibition.
Test [29] can be described thus: qHTS Assay for Modulators of Human Peripheral Myelin Protein 22 (PMP22) Expression/Activity (AID 1967; active = well fitted curve in the direction sought with a large enough effect in the signal ratio; the % refers to the signal ratio;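 note: 0% = untreated cells and 100% end not stated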). An outline of the steps:
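Engineered MSC80 cells, Pmp22-promoter green and EF-alpha red luciferase reporters; 24h compound treatment at 37 °C. Concentration-response fits on green, red and ratio signals, each overlap-corrected, with %Activity normalized to untreated wells.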

Test [30] in a line: Validation screen for small molecules that induce DNA re-replication in MCF 10A normal breast cells (AID 463097). Note: 0% is about no effect; nearly all actives have a fitted effect of over 60% in size. An outline of the steps:
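Following 48 hr compound incubation (37 C, 5% CO2), MCF 10A cells receive Hoechst for 40 min at 37 C. Nuclei are then scanned (excitation 405 nm, emission 500-530 nm) for total fluorescence intensity.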

Test [31] in a line: Quantitative high throughput screen for delayed death inhibitors of the malarial parasite plastid, 48 hour incubation (AID 488752). Note: % is set by controls: 0 for no effect and ±100 for the full control effect; nearly all actives have a fitted effect of over 65% in size. An outline of the steps: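 Erythrocytes infected with P. falciparum carrying an integrated firefly luciferase reporter (2% hematocrit, 0.1% parasitemia final) were exposed to compounds in RPMI 1640/0.5% Albumax for 48 h at 37 C, 5% CO2. Growth inhibition was scored as reduced luminescence.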

The target of test [32] is Voltage-gated inwardly rectifying potassium channel KCNH2 (Homo sapiens) (UniProt Q12809). Briefly: qHTS Assay for Small Molecule Inhibitors of the Human hERG Channel Activity (AID 588834).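 Note: top concentration of the series differs between compounds; % is set by controls: 0 for no effect and ±100 for the full control effect; lower thallium flux fluorescence means stronger hERG block; nearly all actives have a fitted effect of over 50% in size.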 An outline of the steps: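 Blockade is seen as reduced FluxOR thallium-flux fluorescence in U2OS cells expressing hERG from a BacMam construct, in Opti-MEM with 2% FCS. Concentration-response data fitted to the Hill equation for AC50.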

Inconclusive results are not listed. Activity calls are given as the source filed them. Unless noted, calls come from the whole dose curve; as a rule, active = well fitted curve in the direction sought with a large enough effect; inconclusive = small, poorly fitted or top-dose-only effect, or another doubt; inactive = no such curve, though single readings can be large; an effect the other way counts as inactive or inconclusive.

Chain of M-phase phosphoprotein 8 (Homo sapiens) (Q99549 whole entry, looked up): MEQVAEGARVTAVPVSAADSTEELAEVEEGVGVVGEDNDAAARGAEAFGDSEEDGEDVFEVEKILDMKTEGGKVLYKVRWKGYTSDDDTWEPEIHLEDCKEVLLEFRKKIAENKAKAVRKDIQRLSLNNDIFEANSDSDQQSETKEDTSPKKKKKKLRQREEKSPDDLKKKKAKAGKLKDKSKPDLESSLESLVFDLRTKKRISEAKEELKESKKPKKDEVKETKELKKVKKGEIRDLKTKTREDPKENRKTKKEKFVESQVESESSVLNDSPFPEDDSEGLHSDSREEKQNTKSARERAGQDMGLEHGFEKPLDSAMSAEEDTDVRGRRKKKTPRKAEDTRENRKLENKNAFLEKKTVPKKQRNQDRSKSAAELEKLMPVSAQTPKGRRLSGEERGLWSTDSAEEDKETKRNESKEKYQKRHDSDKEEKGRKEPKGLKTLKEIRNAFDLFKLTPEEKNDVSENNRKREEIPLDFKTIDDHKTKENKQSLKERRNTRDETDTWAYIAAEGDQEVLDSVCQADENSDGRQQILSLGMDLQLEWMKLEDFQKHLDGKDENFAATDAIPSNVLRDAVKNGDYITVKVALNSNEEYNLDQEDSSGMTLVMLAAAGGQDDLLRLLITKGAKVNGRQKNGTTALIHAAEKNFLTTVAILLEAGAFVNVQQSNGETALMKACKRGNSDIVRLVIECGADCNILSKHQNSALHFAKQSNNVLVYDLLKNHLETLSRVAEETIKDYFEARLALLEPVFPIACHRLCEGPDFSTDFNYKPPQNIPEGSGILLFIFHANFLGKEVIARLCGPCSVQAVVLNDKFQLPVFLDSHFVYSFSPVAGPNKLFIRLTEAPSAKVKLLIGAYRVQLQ
Chain of ATP-dependent DNA helicase Q1 (Homo sapiens) (P46063 whole entry, looked up): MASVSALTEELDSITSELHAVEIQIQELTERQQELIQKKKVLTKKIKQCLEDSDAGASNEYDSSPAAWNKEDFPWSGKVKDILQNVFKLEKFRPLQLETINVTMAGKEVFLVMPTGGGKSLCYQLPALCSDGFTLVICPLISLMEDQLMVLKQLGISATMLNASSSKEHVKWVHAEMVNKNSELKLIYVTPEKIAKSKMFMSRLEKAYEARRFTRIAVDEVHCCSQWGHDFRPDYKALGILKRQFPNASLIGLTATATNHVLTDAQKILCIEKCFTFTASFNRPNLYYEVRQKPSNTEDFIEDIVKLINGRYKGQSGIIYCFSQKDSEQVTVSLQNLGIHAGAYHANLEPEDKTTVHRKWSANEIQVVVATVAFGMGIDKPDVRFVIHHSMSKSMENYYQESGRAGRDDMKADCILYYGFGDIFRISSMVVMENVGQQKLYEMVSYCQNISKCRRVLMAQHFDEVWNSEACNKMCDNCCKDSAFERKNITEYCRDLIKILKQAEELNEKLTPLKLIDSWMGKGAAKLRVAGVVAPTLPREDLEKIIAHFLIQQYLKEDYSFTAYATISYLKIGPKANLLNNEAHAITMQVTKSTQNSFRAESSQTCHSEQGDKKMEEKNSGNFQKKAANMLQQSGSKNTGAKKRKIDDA
Chain of Galactokinase (Homo sapiens) (P51570 whole entry, looked up): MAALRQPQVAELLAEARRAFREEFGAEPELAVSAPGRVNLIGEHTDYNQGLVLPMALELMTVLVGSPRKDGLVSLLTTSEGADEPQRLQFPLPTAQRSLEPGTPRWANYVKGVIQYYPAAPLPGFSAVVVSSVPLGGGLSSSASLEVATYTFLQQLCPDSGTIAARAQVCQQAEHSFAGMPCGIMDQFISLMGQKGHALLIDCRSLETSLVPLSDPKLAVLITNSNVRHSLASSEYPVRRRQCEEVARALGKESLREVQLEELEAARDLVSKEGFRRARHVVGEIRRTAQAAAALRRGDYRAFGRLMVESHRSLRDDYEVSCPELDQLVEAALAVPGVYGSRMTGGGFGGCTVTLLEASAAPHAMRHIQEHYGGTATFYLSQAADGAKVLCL
Chain of Thyrotropin receptor (Homo sapiens) (P16473 whole entry, looked up): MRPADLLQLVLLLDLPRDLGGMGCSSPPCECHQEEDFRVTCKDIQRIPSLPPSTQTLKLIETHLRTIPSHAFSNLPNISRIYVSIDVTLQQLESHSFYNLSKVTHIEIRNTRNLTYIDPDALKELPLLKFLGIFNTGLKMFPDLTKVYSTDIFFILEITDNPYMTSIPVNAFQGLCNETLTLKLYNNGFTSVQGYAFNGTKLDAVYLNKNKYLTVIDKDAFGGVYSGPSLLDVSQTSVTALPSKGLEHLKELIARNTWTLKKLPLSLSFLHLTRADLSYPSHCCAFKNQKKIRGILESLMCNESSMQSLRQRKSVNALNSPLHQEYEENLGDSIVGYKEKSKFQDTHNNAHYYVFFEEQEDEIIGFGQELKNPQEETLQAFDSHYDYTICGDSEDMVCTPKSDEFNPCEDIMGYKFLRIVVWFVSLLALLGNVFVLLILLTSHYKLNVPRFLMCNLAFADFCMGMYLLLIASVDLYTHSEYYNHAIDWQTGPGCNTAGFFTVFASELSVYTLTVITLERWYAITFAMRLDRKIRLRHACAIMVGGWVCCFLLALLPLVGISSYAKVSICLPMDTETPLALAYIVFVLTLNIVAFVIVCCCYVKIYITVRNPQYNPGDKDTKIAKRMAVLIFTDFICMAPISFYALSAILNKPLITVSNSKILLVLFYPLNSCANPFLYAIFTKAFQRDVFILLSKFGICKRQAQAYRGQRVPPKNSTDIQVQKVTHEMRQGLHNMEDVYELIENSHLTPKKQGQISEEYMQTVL

On to `CC(C)C[C@H](N)CSSC[C@@H](N)CC(C)C`, for which the outcome in test [1], in test [7], in [8], in test [9], in [10] and in [11] was “inactive” throughout. Further, the outcome in test [14], in test [15], in test [17] and in test [19] was “inactive” each time. Besides, the Potency in test [2] was > 46 µM (inactive); in test [5] it was 12.6 µM (active); in test [12] it was 14.1 µM (active); in test [13] it was 10 µM (active); in test [16], 50.1 µM (active). Also, the Potency entry in test [3], in [4], in test [6] and in test [20] was “inactive” each time. In test [18], the activation was 6.19% (inactive).

With `CCC1Oc2ccc(NS(=O)(=O)c3ccc(Cl)cc3)cc2CN(Cc2ccc(F)cc2)C1=O` (stereo not drawn), the activity in [21] is -6.43%; in test [23] it was -24.1%; in [24], -6.42%. The activity change, negative = inhibition in test [22] is -14.3%.

With `C[C@]12C[C@H](O)C3[C@@H](CCC4=CC(=O)CC[C@@]43C)[C@@H]1CC[C@@H]2C(=O)CO` (stereo partly drawn), the outcome in test [11], in test [29], in test [15], in test [17] and in [19] was “inactive” each time. Further, the Potency result in [25], in test [26], in [28], in [30], in [31] and in test [16] was “inactive” in each case. In addition, the Potency entry in [20] and in [32] was “inactive” each time. Also, the Potency in [27] was 11.2 µM (active).

Source of the values: PubChem BioAssay (NCATS).
